Measured values taken from the supplement of paper PMC10646978.
± gives the standard deviation.

What was measured:
Details in all cases: modulator concentration 10 µM
[1] = system: RAW-Dual (murine macrophage reporter line); assay: NF-kB reporter (SEAP) activity fold change vs agonist alone; higher = enhanced NF-kB activity
Method in brief: (§1)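 RAW-Dual murine macrophage reporter cells were plated at 50 000 per well in 384-well plates, pin-transferred compound to 10 μM final, and pre-incubated for 1 hour at 37 °C before a PRR agonist was added and the cells incubated overnight. NF-κB activity was read from supernatant SEAP with QUANTI-Blue at 620 nm absorbance, and IRF activity from Lucia luciferase with QUANTI-Luc by luminescence. Each signal was expressed as fold change by dividing by the mean agonist-only control on the same plate. Two replicate plates were averaged, with errors obtained by propagation.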

[2] = system: RAW-Dual (murine macrophage reporter line); assay: IRF reporter (Lucia luciferase) activity fold change vs agonist alone; higher = enhanced IRF activity
Method in brief: as §1

[3] = system: RAW-Dual (murine macrophage reporter line); assay: viability score (confluency relative to resting cells, overnight) (fraction); higher = more viable, active = viable (0.7 or more)
Method in brief: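 A compound met the cutoff when both of two confluency masks exceeded 70% of resting cells. Those masks were made with IncuCyte software from IncuCyte images of RAW-Dual macrophages treated overnight at 10 μM final. This is the basis of the viability score, which is confluency relative to resting cells.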

[4] = agonist: CpG ODN 1826 0.5 ug/mL

Row | Compound | NF-kB reporter [1, 4] | NF-kB reporter ([1]; agonist: LPS 0.1 ug/mL) | NF-kB reporter ([1]; agonist: MPLA […]) | IRF reporter ([2]; agonist: 3'3'-cGAMP 10 ug/mL) | IRF reporter ([2]; agonist: LPS 0.1 ug/mL) | IRF reporter ([2]; agonist: MPLA […]) | viability score [3]
1 | CCCC(=O)Nc1ncnc2c1ncn2[C@@H]1O[C@@H]2OP(=O)([O-])OC[C@H]2[C@H]1OC(=O)CCC [Prestw-813] | 1.27 ± 0.12 | 1.14 ± 0.079 | 1.14 ± 0.12 | 0.991 ± 0.056 | 1.41 ± 0.14 | 1.21 ± 0.16 | 1 (active)
2 | O=C(CC1(Cc2ccc(I)cc2)C(=O)c2ccccc2C1=O)c1ccccc1 | 0.803 ± 0.073 | 0.876 ± 0.046 | 1.02 ± 0.091 | 0.953 ± 0.044 | 1.42 ± 0.12 | 1.59 ± 0.17 | 0.996 (active)
3 | Cc1ccc(C(CNC(=O)Cc2cccc3ccccc23)N(C)C)cc1 (configuration not stated) | 0.647 ± 0.033 | 1.13 ± 0.094 | 1.06 ± 0.048 | 0.899 ± 0.045 | 1.03 ± 0.12 | 1.23 ± 0.27 | 0.738 (active)
4 | CCCCc1nc(Cl)c(CO)n1Cc1ccc(-c2ccccc2-c2nnn[nH]2)cc1 [Prestw-1433] | 1.2 ± 0.29 | 1.08 ± 0.054 | 1.02 ± 0.065 | 0.944 ± 0.034 | 1.29 ± 0.14 | 1.32 ± 0.19 | 1 (active)
5 | COc1ccc(CNCc2cccc3ccccc23)cc1OC | 0.482 ± 0.04 | 0.912 ± 0.094 | 0.966 ± 0.042 | 0.832 ± 0.15 | 1.06 ± 0.086 | 1.16 ± 0.21 | 0.997 (active)
6 | NC(=O)CSc1nc2ccccc2[nH]1 | 1.1 ± 0.088 | 1.07 ± 0.081 | 0.998 ± 0.037 | 0.985 ± 0.16 | 1.09 ± 0.13 | 0.992 ± 0.16 | 0.997 (active)
7 | COC(CNC(=O)c1cccc(Cl)c1)c1ccccc1C (configuration not stated) | 0.774 ± 0.038 | 0.876 ± 0.092 | 0.958 ± 0.075 | 0.965 ± 0.059 | 1.22 ± 0.23 | 1.37 ± 0.34 | 0.999 (active)
8 | NC(=O)c1ncn([C@@H]2O[C@H](CO)[C@@H](O)[C@H]2O)n1 | 0.766 ± 0.17 | 1.07 ± 0.14 | 0.86 ± 0.084 | 1.16 ± 0.05 | 1.66 ± 0.22 | 1.77 ± 0.18 | 0.986 (active)
9 | CCCCCCCC(O)CC(CC1CCCCC1)C(=O)NN (configuration not stated) | 0.721 ± 0.056 | 0.912 ± 0.074 | 0.977 ± 0.093 | 0.88 ± 0.062 | 1.19 ± 0.22 | 1.28 ± 0.28 | 1.02 (active)
10 | C#Cc1cccc(Nc2ncnc3cc4c(cc23)OCCOCCOCCO4)c1 | 0.937 ± 0.043 | 1 ± 0.11 | 1.11 ± 0.093 | 1.02 ± 0.05 | 1.2 ± 0.17 | 1.39 ± 0.36 | 1.02 (active)
11 | Cc1cc(OC2CN(C(=O)Cc3c[nH]c4ccccc34)C2)cc(=O)n1C1CC1 | 1.1 ± 0.055 | 1.1 ± 0.091 | 0.997 ± 0.11 | 1 ± 0.05 | 1.2 ± 0.076 | 1.23 ± 0.12 | 0.983 (active)
12 | FC(F)(F)c1nnc2ccc(NC3CCN(c4ncnc5c4CCCC5)CC3)nn12 | 1.19 ± 0.096 | 1.52 ± 0.13 | 1.79 ± 0.13 | 1.17 ± 0.086 | 1.46 ± 0.091 | 1.4 ± 0.18 | 0.972 (active)
13 | CCC(=O)c1ccc(N2CCCCCC2)c(F)c1 | 0.864 ± 0.067 | 0.96 ± 0.074 | 1.14 ± 0.16 | 1 ± 0.048 | 1.61 ± 0.1 | 2.1 ± 0.18 | 0.982 (active)
14 | CCOCCOC(=O)C1=C(C)NC2=C(C(=O)CCC2)C1c1coc2ccc(C)cc2c1=O (configuration not stated) | 0.973 ± 0.083 | 0.961 ± 0.12 | 0.993 ± 0.12 | 1.01 ± 0.029 | 1.41 ± 0.14 | 1.18 ± 0.11 | 1.01 (active)
15 | CN(C)c1nc(CNC(=O)c2cnn(-c3ccccc3)n2)nc(N2CCCC2)n1 | 1.01 ± 0.052 | 1.1 ± 0.086 | 1.02 ± 0.11 | 1.05 ± 0.054 | 1.26 ± 0.08 | 1.13 ± 0.31 | 1.02 (active)
16 | COc1ccc(-n2ncc3c(Nc4cc(OC)c(OC)c(OC)c4)ncnc32)cc1 | 1.13 ± 0.05 | 0.938 ± 0.078 | 1.09 ± 0.085 | 0.821 ± 0.044 | 1.04 ± 0.26 | 1.28 ± 0.45 | 0.887 (active)
17 | CC(Nc1ccc(N)cc1)=C1C(=O)c2ccccc2C1=O | 0.913 ± 0.083 | 0.855 ± 0.043 | 1.01 ± 0.09 | 0.888 ± 0.059 | 1.49 ± 0.1 | 1.68 ± 0.15 | 1 (active)
18 | CC(C)NC[C@H](O)COc1ccc(CCOCC2CC2)cc1.Cl | 1.15 ± 0.1 | 1.07 ± 0.16 | 1.11 ± 0.037 | 0.871 ± 0.11 | 0.987 ± 0.09 | 0.868 ± 0.12 | 1 (active)

Row | Compound | NF-kB reporter [1, 4] | NF-kB reporter ([1]; agonist: LPS 0.1 ug/mL) | NF-kB reporter ([1]; agonist: MPLA […]) | IRF reporter ([2]; agonist: 3'3'-cGAMP 10 ug/mL) | IRF reporter ([2]; agonist: LPS 0.1 ug/mL) | IRF reporter ([2]; agonist: MPLA […]) | viability score [3]
19 | COc1c(C)c2c(c(O)c1CC=C(C)CCC(=O)O)C(=O)OC2 | 0.695 ± 0.23 | 0.118 ± 0.008 | 0.367 ± 0.023 | 0.287 ± 0.0097 | 1.16 ± 0.15 | 1.55 ± 0.16 | 0.547 (inactive)
20 | CCOc1nccn2c(CNC(=O)c3cccnc3)nnc12 | 0.929 ± 0.098 | 1.05 ± 0.084 | 1.11 ± 0.15 | 1.03 ± 0.064 | 1.02 ± 0.19 | 1 ± 0.4 | 0.988 (active)
21 | COc1cccc2c1C(=O)c1c(O)c3c(c(O)c1C2=O)C[C@@](O)(C(=O)CO)C[C@@H]3O[C@H]1C[C@H](N)[C@H](O)[C@H](C)O1.Cl | 0.0942 ± 0.012 | 0.0784 ± 0.0047 | 0.178 ± 0.036 | 0.101 ± 0.014 | 0.0915 ± 0.01 | 0.127 ± 0.024 | 0.372 (inactive)
22 | Brc1ccc(-c2cc(-c3ccccc3)nc(N3CCCCC3)n2)cc1 | 0.951 ± 0.2 | 1.1 ± 0.092 | 1 ± 0.079 | 0.859 ± 0.03 | 1.17 ± 0.11 | 1.33 ± 0.15 | 1 (active)
23 | COCCNCCOc1ccccc1C(C)C | 0.767 ± 0.12 | 1.03 ± 0.084 | 0.899 ± 0.069 | 0.895 ± 0.031 | 1.32 ± 0.26 | 1.26 ± 0.18 | 0.554 (inactive)
24 | CC(=O)OC(OC(C)=O)c1ccc([N+](=O)[O-])cc1 | 1.16 ± 0.094 | 1.06 ± 0.069 | 1 ± 0.035 | 1 ± 0.17 | 1.09 ± 0.1 | 1.09 ± 0.17 | 1 (active)
25 | COc1ccc(C=NN2CCN(C)CC2)c(OC)c1 | 0.84 ± 0.065 | 0.95 ± 0.047 | 1.04 ± 0.09 | 0.914 ± 0.056 | 1.25 ± 0.08 | 1.33 ± 0.11 | 1.01 (active)
26 | CCOc1ccccc1NC(=O)NCc1sc(-c2ccccc2Cl)nc1C | 0.768 ± 0.19 | 1.07 ± 0.058 | 0.98 ± 0.072 | 0.89 ± 0.048 | 0.926 ± 0.17 | 0.898 ± 0.11 | 1 (active)
27 | O=C(CSc1nc(-c2ccccc2)c(-c2ccccc2)o1)N1CCOCC1 | 1.03 ± 0.081 | 1.02 ± 0.079 | 0.903 ± 0.054 | 0.954 ± 0.045 | 1.31 ± 0.11 | 1.2 ± 0.12 | 0.996 (active)
28 | Cc1cccc(C(C)C)c1NC(=O)c1ccccc1Br | 0.951 ± 0.16 | 0.956 ± 0.085 | 0.953 ± 0.074 | 0.988 ± 0.044 | 1.28 ± 0.23 | 1.14 ± 0.12 | 0.971 (active)
29 | CCOc1nc2cccc(C(=O)O)c2n1Cc1ccc(-c2ccccc2-c2nc(=O)o[nH]2)cc1 | 1.29 ± 0.17 | 1.14 ± 0.32 | 1.12 ± 0.073 | 0.886 ± 0.042 | 1.41 ± 0.38 | 1.31 ± 0.12 | 1 (active)
30 | O=S1(=O)CCC(NCc2ccccc2C(F)(F)F)C1 (configuration not stated) | 0.997 ± 0.095 | 1.13 ± 0.11 | 0.978 ± 0.08 | 1.02 ± 0.071 | 1.03 ± 0.092 | 1.04 ± 0.32 | 1 (active)
31 | S=C(NCCN1CCOCC1)Nc1ccc(Cl)cc1 | 1 ± 0.23 | 0.966 ± 0.1 | 0.886 ± 0.12 | 0.71 ± 0.019 | 1.22 ± 0.16 | 1.13 ± 0.12 | 0.986 (active)
32 | Cl.OC(CC#CCN1CCCC1)(c1ccccc1)c1ccccc1 | 0.726 ± 0.13 | 1.08 ± 0.086 | 0.967 ± 0.074 | 0.748 ± 0.019 | 1.28 ± 0.15 | 1.42 ± 0.17 | 0.597 (inactive)
33 | COC1(c2ccc(Cl)cc2)OC(=O)c2ccccc21 (configuration not stated) | 0.805 ± 0.1 | 0.974 ± 0.052 | 1.07 ± 0.093 | 0.9 ± 0.052 | 1.06 ± 0.073 | 1.13 ± 0.16 | 0.992 (active)
34 | CC(=O)Oc1ccc2occ(C(=O)c3cccs3)c2c1 | 0.844 ± 0.099 | 0.964 ± 0.13 | 1.19 ± 0.14 | 0.836 ± 0.039 | 1.17 ± 0.074 | 1.26 ± 0.18 | 1.02 (active)
35 | Nc1nc(Cl)nc2c1ncn2[C@H]1C[C@H](O)[C@@H](CO)O1 | 1.91 ± 0.4 | 1.39 ± 0.11 | 1.65 ± 0.12 | 0.723 ± 0.055 | 1.09 ± 0.096 | 1.08 ± 0.22 | 0.244 (inactive)
36 | FC(F)(F)c1ccc(/C=C/c2nc(COc3ccc(CCCCn4ccnn4)cc3)co2)cc1 | 1.26 ± 0.17 | 1.71 ± 0.29 | 1.46 ± 0.09 | 0.914 ± 0.028 | 1.67 ± 0.14 | 1.77 ± 0.16 | 0.995 (active)
